This note sets out measurements from PubChem BioAssay AID1222 (Sanford-Burnham Center for Chemical Genomics, 2008).

SMILES strings stand for the structures. Hit rate of the full screen: of about 190,000 compounds, fewer than 10 were called active.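 The calls were made as follows: active = EC50 below 50 µM in the dose-response confirmation; inactive = the rest.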 A selection follows. Entries with a potency or affinity are not part of this list.

The nature of this assay: protection against thapsigargin-triggered cell killing – 384-well, CSM14.1, ATP luminescence, primary screen (AID 1222).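 Also: death triggered by thapsigargin at about 15 µM added after 2 h compound pretreatment; cell ATP read after overnight thapsigargin exposure of roughly 18 to 22 hours; reference of the scale not given here.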 The conditions noted are these: CSM14.1 thapsigargin-induced death rescue, at 20 µM, hits give high values.
As to `COc1ccc(C2N(c3ccc(OC)cc3)C(=S)N3CCCN23)cc1` (stereo not drawn), the cellular ATP content (survival) is 3.3% (inactive).
Then `COc1ccccc1NC(=S)N(Cc1ccc(C)cc1)Cc1cccnc1`, with 2.6% (inactive); and `Cc1ccc(C(=O)NNC(=O)CSc2nnc(-c3ccccc3)n2Cc2ccccc2)cc1`, with -1.4% (inactive); and `O=C(CSc1ncnc2nc[nH]c12)N1CCN(c2ccccc2)CC1`, with 0.6% (inactive).
Then `CC1CCN(CCC(=O)N/N=C/c2ccc([N+](=O)[O-])cc2)CC1`, with -1.3% (inactive).
Then `CC(C)C(=O)c1cn(CC(=O)N2CCCc3ccccc32)c2ccccc12`, with 0.1% (inactive); and `O=C(NC1CCCCC1)C(c1ccc2ncccc2c1)N(Cc1ccco1)C(=O)c1ccc2c(c1)OCCO2` (stereo not drawn), with 14.1% (inactive).
With `O=C(CCCC(=O)N(c1ccc2c(c1)OCCO2)C(C(=O)NC1CCCCC1)c1ccc(F)cc1)Nc1ccccn1` (stereo not drawn), the cellular ATP content (survival) is -0.3% (inactive).
Turning to `COc1ccc(CN(C(=O)c2nsc(Cl)c2Cl)C(C(=O)NC2CCCCC2)c2ccc(OC)cc2)cc1` (stereo not drawn), the cellular ATP content (survival) is -2.1% (inactive).
Then `O=C(NC1CCCCC1)C(c1ccc2ncccc2c1)N(Cc1ccccc1)C(=O)c1cccs1` (stereo not drawn), with -2.1% (inactive).
The value for `COc1ccc(C(C(=O)NC2CCCCC2)N(C(=O)CCCC(=O)Nc2ccccn2)c2ccc3c(c2)OCCO3)cc1` (stereo not drawn) was 3.5% (inactive); that for `O=C(NC1CCCCC1)C(c1ccc2ncccc2c1)N(Cc1ccc(F)cc1)C(=O)c1cccs1` (stereo not drawn) was -1.3% (inactive).
The value for `O=C(NC1CCCCC1)C(c1ccc2ncccc2c1)N(Cc1cccs1)C(=O)c1cccs1` (stereo not drawn) was -8.2% (inactive).
Consider `O=C(NC1CCCCC1)C(c1ccc2ncccc2c1)N(Cc1ccc2c(c1)OCO2)C(=O)c1cccs1` (stereo not drawn), for which the cellular ATP content (survival) was -4% (inactive).
The value for `OC(C#CCN1CCOCC1)(c1ccccc1)C1CC1` (stereo not drawn) was -0.9% (inactive).
Then `COc1ccc(C(CC(=O)O)NC(=O)Cc2ccccc2)cc1OC` (stereo not drawn), with -3% (inactive).
Then `C=CCOc1ccc(C2CC(C)=NN2c2ccccc2)cc1` (stereo not drawn), with 6.2% (inactive).
Take `Cc1ccc2c(c1)nnn2C1CCN(CC(=O)NCc2ccccc2F)CC1`: the cellular ATP content (survival) is 3.5% (inactive).
The value for `COc1cc(C(C#N)N2N=C(c3ccccc3)CC2c2ccccc2)ccc1O` (stereo not drawn) was 0.2% (inactive); that for `CN(C)c1nc(N/N=C/c2ccccc2O)nc(Nc2ccc(F)cc2)n1` was -6.9% (inactive).
On to `Fc1cccc(Cc2noc(CN3CCC(c4ccncc4)CC3)n2)c1`, for which the cellular ATP content (survival) was 1.8% (inactive).
Then `O=C(COc1ccc(Cl)cc1Cl)NCCCCc1ccccc1`, with -2.7% (inactive); and `CS(=O)(=O)N1CCCC(C(=O)NCc2ccc(F)cc2)C1` (stereo not drawn), with 0.6% (inactive); and `CC(=O)Nc1sc2c(c1C(c1ccccn1)N1CCN(C)CC1)CCCC2` (stereo not drawn), with -0.7% (inactive).
Then `Cc1ccc(-c2nc(CSCC(=O)N3CCN(c4ccccn4)CC3)c(C)o2)cc1`, with -0.2% (inactive); and `COc1ccccc1OCc1ccc(C(=O)NCC(C)C)o1`, with 2.9% (inactive); and `COc1cccc(CN=C2Nc3ccccc3CS2)c1`, with 0.2% (inactive).
Turning to `O=C(Nc1cc(C(F)(F)F)ccc1N1CCOCC1)c1cccc(F)c1`, the cellular ATP content (survival) was 0.4% (inactive).
Then `O=C(Nc1ccccc1)c1nn(-c2ccccc2)c(=O)cc1C(F)(F)F`, with 2% (inactive); and `COc1ccccc1C(C)N(C)Cc1nc(COc2ccccc2)no1` (stereo not drawn), with -1.1% (inactive); and `COc1ccc(CCN(Cc2cccs2)S(=O)(=O)c2ccc(S(=O)(=O)N3CCCCCC3)cc2)cc1OC`, with -1.5% (inactive).
Then `CN1CCc2c(OCC(=O)N3N=C(c4cccs4)CC3c3ccc(F)cc3)cccc2C1=O` (stereo not drawn), with 1.4% (inactive); and `O=C1c2cccc(OCC(=O)N3N=C(c4cccs4)CC3c3ccc(F)cc3)c2CCN1Cc1ccccc1` (stereo not drawn), with -2.7% (inactive).
The value for `CC(C)OP(=O)(OC(C)C)C(Nc1ccccc1)c1ccccc1C(F)(F)F` (stereo not drawn) was 2.8% (inactive).
In the case of `CCOC(=O)c1c(NC(=O)C[n+]2ccc(N(C)C)cc2)sc(C)c1C`, the cellular ATP content (survival) was -2% (inactive).
In the case of `Cn1cc(Cl)c(C(=O)NNC(=S)NC2CCCCC2)n1`, the cellular ATP content (survival) was 1.1% (inactive).
`COC(=O)c1sc2ccccc2c1-n1cccc1C(=O)C(=O)Nc1ccc(OC)cc1`: the cellular ATP content (survival) is 4.6% (inactive).
The value for `COc1ccc(/C=C(/NC(=O)c2ccccc2)c2nc3ccc(Cl)cc3[nH]2)cc1OC` was 1.1% (inactive); that for `Cc1ccccc1NS(=O)(=O)c1cc(C(=O)N2CCc3ccccc3C2)ccc1C` was 0.4% (inactive); that for `CC(C)(C)C(=O)Nc1nc(=S)ss1` was 0% (inactive).
The value for `CCn1c(NCc2ccc3c(c2)OCO3)nc2ccccc21` was -1% (inactive); that for `CCOC(=O)c1cnc(-n2nc(C)cc2C)nc1Nc1ccc2c(c1)OCO2` was -1.2% (inactive); that for `CCn1cc(C(=O)O)c(=O)c2cc(S(=O)(=O)N(C)C)ccc21` was -1.2% (inactive).
The value for `O=C(Nc1ccc(N2CCOCC2)cc1)c1ccc(Cl)nc1` was -0.7% (inactive).
For the compound `CCOc1ccccc1NC(=O)COC(=O)C(CC)c1ccccc1` (stereo not drawn), the cellular ATP content (survival) is 0.7% (inactive).
In the case of `CCCCP(=O)(CCCC)c1ccccc1C(=O)O`, the cellular ATP content (survival) is -0.7% (inactive).
The value for `O=C(OCc1cc(=O)n2c(n1)sc1ccccc12)c1ccc(O)cc1O` was -1.2% (inactive); that for `COc1ccc(NC(=S)Nc2ccc(S(N)(=O)=O)cc2)c(OC)c1` was -0.3% (inactive); that for `CC(=O)c1c(C)nc2ccc(Br)cc2c1C(=O)O` was 0.7% (inactive).
Then `COc1cccc(C2CC(c3cccs3)=NN2C(=S)Nc2ccccc2)c1OC` (stereo not drawn), with 2.5% (inactive); and `COc1ccc(S(=O)(=O)N2CCC(C(=O)N3CCc4ccccc4C3)CC2)cc1Cl`, with 0.7% (inactive).
For `CCOC(=O)c1cc2c(=O)n3ccccc3nc2n(Cc2ccccc2Cl)c1=N`, the cellular ATP content (survival) was -1.3% (inactive).
The value for `CCCCNS(=O)(=O)c1ccc(S(=O)(=O)NCc2ccncc2)cc1` was -1.8% (inactive); that for `Cc1nc(N2CCC(C(N)=O)CC2)c2c(-c3cccs3)csc2n1` was -2.2% (inactive).
Then `CCOC(=O)C1=C(C)Nc2ccccc2N=C1NC(=O)CCCN1C(=O)c2ccccc2C1=O`, with -1.5% (inactive); and `COc1cc([N+](=O)[O-])ccc1NC(=O)c1cccc(NC(=O)C(C)C)c1`, with 2.2% (inactive).
The value for `COC(=O)C1=NN(C(C)=O)C2(CC(=O)N(c3cccc(C)c3)C2=O)C1` (stereo not drawn) was -0.1% (inactive); that for `CCN(C(=O)COc1ccccc1)C1CCCCC1` was -1.5% (inactive).
